This is a sample that favours compounds with a hit; in the whole collection about 27% have one here.
Cav3 T inh – inhibitors of human Cav3.2 T-type calcium channel. B-score at 10 µM. AID 449739. 100,000 compounds, 4% hits. O95180. Cav3.2-expressing cells, Fluo-4 calcium fluorescence FDSS; active compounds read low;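 active = single-dose well whose peak fluorescence ratio is a statistical outlier from its plate by either plate-standardised score or position-corrected B-score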
CYP2C19 inhib – blocks human cytochrome P450 2C19; CYP2C19 Supersomes, luciferin-H EGE luminescence, 30 min; inhibition, % at 5 µM; 96,000 compounds, 21% hits;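 active = CYP2C19 inhibition above a set limit at 5 µM in the primary screen, cut at about 50% in these data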;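 also: plate controls were negative control wells for no effect and 2.5 mM tranylcypromine positive control for full effect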
CYP2C9 inh – inhibitors of human CYP2C9; CYP2C9 Supersomes, luciferin-H conversion, luminescence; inhibition, % at 5 µM; 96,000 compounds, 20% hits; AID 777;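 active = blocking of liver enzyme CYP2C9 beyond about 50% at 5 µM, limit read from the data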
Target sequence (P11712 whole entry, looked up): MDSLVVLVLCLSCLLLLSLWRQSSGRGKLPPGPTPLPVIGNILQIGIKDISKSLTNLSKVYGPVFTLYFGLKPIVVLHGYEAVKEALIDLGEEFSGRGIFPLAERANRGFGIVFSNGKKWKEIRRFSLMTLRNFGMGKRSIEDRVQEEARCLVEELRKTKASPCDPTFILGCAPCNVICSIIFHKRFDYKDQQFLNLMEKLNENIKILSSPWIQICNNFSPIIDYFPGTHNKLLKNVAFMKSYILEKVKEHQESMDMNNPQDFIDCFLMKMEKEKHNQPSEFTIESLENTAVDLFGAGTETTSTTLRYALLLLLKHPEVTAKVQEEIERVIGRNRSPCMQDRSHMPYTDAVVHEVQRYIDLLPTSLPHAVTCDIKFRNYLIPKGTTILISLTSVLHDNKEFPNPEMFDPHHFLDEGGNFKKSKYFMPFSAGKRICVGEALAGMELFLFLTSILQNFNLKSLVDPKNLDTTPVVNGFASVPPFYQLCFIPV
CYP2C19 act – increases human CYP2C19 enzyme activity; 96,000 tested, under 10 active; recombinant CYP2C19, luciferin-H EGE luminescence; active compounds read high; 0 = fully inhibited enzyme, 1 = untreated enzyme; activation factor at 5 µM; P33261;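 active = activation factor of at least 2 at 5 µM in the primary screen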;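 also: 0 = wells with 2.5 mM tranylcypromine and 1 = vehicle-only wells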
CYP2C9 activ – activators of human CYP2C9; 96,000 compounds, 1.4% hits; activation factor at 5 µM; P11712; AID 1024; recombinant CYP2C9, luciferin-H conversion, luminescence; active compounds read high; factor 1 = untreated enzyme, 0 = blocked;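 active = activation factor of 2 or more for CYP2C9 at a 5 µM dose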;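 also: 0 = sulfaphenazole-blocked wells and 1 = vehicle-only wells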
An asterisk follows results filed as active; / = no result given.

SMILES | Cav3 T inh | CYP2C19 inhib | CYP2C9 inh | CYP2C19 act | CYP2C9 activ
C#CCNC(=O)C1=C[C@H](c2ccc(Br)cc2)C[C@H](OCc2ccc(CO)cc2)O1 | -0.12 | / | / | / | /
CCOc1ccccc1C1NC(=O)NC(C)=C1C(=O)OC1CCCCC1 (stereo unspecified) | -2.3 | -3 | 9 | 1 | 0.9
c1cc(CNc2ccc3c(c2)OCO3)ccn1 | -0.78 | 71* | 63* | 0.3 | 0.4
CCCCNC(=O)COC(=O)c1cc(C)nc2ccccc12 | 1.2 | 75* | -160 | 0.3 | 2.6*
CCCCN(CC)S(=O)(=O)c1ccc(C(=O)Nc2nnc(COC)o2)cc1 | -0.21 | -5 | 64* | 1 | 0.4
C=CCn1c(SCC(=O)NC(C)(C)C)nnc1-c1ccccc1O | -0.078 | 30 | 11 | 0.7 | 0.9
Cc1ccccc1C(=O)N1CCN(c2ccc([N+](=O)[O-])c(NCc3ccco3)c2)CC1 | 0.12 | 21 | 34 | 0.8 | 0.7
Fc1ccc(CSc2nnc(Cc3sc(-c4ccccc4)nc3-c3ccccc3)o2)cc1 | 0.67 | 15 | 72* | 0.9 | 0.3
CCOC(=O)c1ccccc1NC(=O)COc1cc(=O)n(CC)c2ccccc12 | -0.086 | 80* | 81* | 0.2 | 0.2
CCCCC(=O)N1C/C=C\C(c2ccc(OC)cc2)N(Cc2ccc(F)cc2)C(=O)C1 (stereo unspecified) | -0.075 | / | / | / | /
Cn1c(N2CCN(C(=O)Nc3ccc(C(F)(F)F)cc3)CC2)nc2ccccc21 | 0.44 | 21 | 23 | 0.8 | 0.8
N=c1ccn(Cc2ccccc2Cl)cc1 | 0.64 | -6 | 31 | 1.1 | 0.7
COCc1[nH]nc2c1C(c1ccc(OC)c(OC)c1)C(C#N)=C(N)O2 (stereo unspecified) | -0.12 | -1 | -6 | 1 | 1.1
C=CCn1c(=O)c2ccccc2n2c(SCc3nc(N)nc(Nc4ccccc4C)n3)nnc12 | 1.4 | 20 | 32 | 0.8 | 0.7
C=CCn1c(SC(C)C(=O)NCc2ccc3c(c2)OCO3)nc2scc(-c3ccccc3)c2c1=O (stereo unspecified) | -2.2 | 76* | 80* | 0.2 | 0.2
CCc1ccc2c(c1)C(c1cccs1)=NNC(c1cccnc1)=N2 | 0.11 | 33 | 40 | 0.7 | 0.6
CN=C(Nc1ccccc1OC)SC1CC(=O)N(c2ccc(C(=O)OC)cc2)C1=O (stereo unspecified) | -0.022 | 44 | 23 | 0.6 | 0.8
O=C(OCn1ncc(Br)c(Br)c1=O)c1ccc(F)cc1 | 0.21 | 89* | 28 | 0.1 | 0.7
COc1cc(C(=O)Oc2cccc(Nc3ncnc4ccccc34)c2)cc(OC)c1OC | -2 | 45 | 63* | 0.5 | 0.4
COC(=O)c1[nH]c2cccc(OC)c2c1NC(=O)C(C)N1CCC(C)CC1 (stereo unspecified) | -0.62 | 18 | -125 | 0.8 | 2.3*
CC(C)(C)NC(=O)C(=O)N/N=C/c1cccs1 | 0.9 | 10 | 33 | 0.9 | 0.7
COc1cccc(N=C2SC(C(=O)Nc3ccc(F)cc3)CC(=O)N2C)c1 (stereo unspecified) | -2.6 | 83* | 99* | 0.2 | 0
COc1ccc(C(=O)c2ccc(OC)c(N)c2)cc1N | -1 | 22 | -156 | 0.8 | 2.6*
CC(=O)Nc1ccc(S(=O)(=O)N2CCN(C(=O)N3CCCCCC3)CC2)cc1 | 0.44 | 23 | 51* | 0.8 | 0.5
Cc1ccc(C)c(N2CCN(C(=O)C3CCCN(S(=O)(=O)c4cnc[nH]4)C3)CC2)c1 (stereo unspecified) | -0.25 | -4 | 0 | 1 | 1
SMILES | Cav3 T inh | CYP2C19 inhib | CYP2C9 inh | CYP2C19 act | CYP2C9 activ
N#CC(C#N)C(c1ccsc1)c1c(-c2ccccc2)[nH][nH]c1=O (stereo unspecified) | 0.9 | 11 | 11 | 0.9 | 0.9
O=C(/C=C/c1ccc(Cl)cc1)c1cccnc1 | / | 94* | 52* | 0.1 | 0.5
CC(O)C1CCC2C3CC[C@H]4CC(O)CCC4(C)C3CC3(OCCO3)C12C (stereo partly specified) | 1 | 12 | 3 | 0.9 | 1
c1ccc(Cn2nnnc2CN2CCN(c3ncccn3)CC2)cc1 | 0.42 | 19 | 93* | 0.8 | 0.1
COC(=O)c1ccccc1NC(=O)c1cc2ncc(Br)cn2n1 | / | -9 | -46 | 1.1 | 1.5
CC1=C(C(=O)OCc2ccccc2)C(c2ccc(Cl)cc2Cl)NC(=O)N1CCCC(=O)O (stereo unspecified) | 0.36 | / | / | / | /
CCc1ccc(NC(=O)CSc2nc3cc(C(=O)OC)ccc3c(=O)n2CC2CCCO2)cc1 (stereo unspecified) | -0.12 | 20 | 46 | 0.8 | 0.5
COC(=O)c1ccc(C2NC(=S)N(c3ccccc3)C(C)=C2C(=O)Nc2ccccc2OC)cc1 (stereo unspecified) | -2.3 | 80* | 81* | 0.2 | 0.2
Cc1cc(=O)oc2ccc(OCC(=O)N(Cc3ccc(F)cc3)Cc3ccco3)cc12 | -5.1* | 86* | 89* | 0.1 | 0.1
CC1(c2ccccc2)CC(C)(C)N2C(=O)C3(C(C#N)=C(N)Oc4cc(O)ccc43)c3cccc1c32 (stereo unspecified) | -4.9* | -9 | 8 | 1.1 | 0.9
COc1ccccc1C(=O)Nc1ccc2c(c1)nc1n2CCSC1 | 0.14 | 18 | -97 | 0.8 | 2*
Cc1cc(N2CCC(N(C)C3CCCC3)CC2)nc2cc(O)ccc12 | / | 14 | 4 | 0.9 | 1
Cc1ccc(C2C(C#N)=C(N)Oc3c2sc2ccccc32)o1 (stereo unspecified) | -1.6 | 63* | 81* | 0.4 | 0.2
CC(=O)C1=C(C)NC(SCC(=O)c2cc(Cl)ccc2Cl)=C(C#N)C1c1ccco1 (stereo unspecified) | -3.7* | 100* | 100* | 0 | 0
COc1ccc(C(=O)CSc2ncn[nH]2)cc1OC | -0.58 | 29 | -15 | 0.7 | 1.1
Cc1ccccc1S(=O)(=O)Cc1ccc(C(=O)N2CCN(C3CCCCC3)CC2)o1 | 0.55 | / | / | / | /
Cc1csc(NC(=O)C(CC(C)C)NS(=O)(=O)c2ccc3c(c2)oc(=O)n3C)n1 (stereo unspecified) | / | 36 | 55* | 0.6 | 0.4
COc1cc(SC)ccc1C(=O)N(C)Cc1ccccc1 | -0.88 | 98* | -38 | 0 | 1.4
CC(Sc1ccc(Cl)cc1)C(=O)NCc1cccnc1 (stereo unspecified) | 2 | 51* | 33 | 0.5 | 0.7
O=C1C(NS(=O)(=O)c2cccs2)=C(N2CCN(c3ccccc3)CC2)C(=O)c2ccccc21 | 1 | 29 | 63* | 0.7 | 0.4
COCCN1C(=O)C(=O)/C(=C(/O)c2ccc(S(=O)(=O)N3CCOCC3)cc2)C1c1ccc(C(C)C)cc1 (stereo unspecified) | 0.66 | -14 | -3 | 1.1 | 1
CCN1C(=O)c2cccc3c(NC(=O)c4ccccc4)ccc1c23 | -0.84 | / | / | / | /
CN(C)S(=O)(=O)c1ccc(C(=O)N2CCCC2c2nc3ccccc3s2)cc1 (stereo unspecified) | 1.3 | / | / | / | /

Screens as filed in PubChem.
